Test results: PubChem BioAssay (NCI)
Compounds without any hit were thinned out: in the full panel of roughly 79,000, 15% have a hit. The source made the active and inactive calls. Rule as the data show it: active = growth inhibition above about 70%; inactive = the rest.

Tests used:
[1] = NCI Yeast Anticancer Drug Screen. Data for the rad52 strain (AID 147);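 also: 0% = growth of vehicle-treated control cultures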; details: S. cerevisiae rad52 mutant growth inhibition, active compounds read high
In short: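 The repair-mutant yeast strain was incubated with compounds, then growth was read and inhibition derived relative to vehicle.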

[2] = NCI Yeast Anticancer Drug Screen. Data for the wt1 strain (AID 149);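 also: 0% = growth of vehicle-treated wt1 cultures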; details: S. cerevisiae wt1 strain (SPY 50644) growth inhibition, active compounds read high
In short: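 Measured: growth of wt1 yeast under compound versus vehicle treatment, reported as inhibition.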

[3] = NCI Yeast Anticancer Drug Screen. Data for the rad50EPP+ strain (AID 151);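 also: 0% = growth of vehicle-treated control cultures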; details: S. cerevisiae rad50 mutant strain, active compounds read high
In short: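 Vehicle-normalised growth inhibition; rad50EPP+ yeast strain, altered in DNA damage repair, compound-treated.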

[4] = NCI Yeast Anticancer Drug Screen. Data for the rad50 strain (AID 155);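 also: 0% = growth of vehicle-only cultures of the same strain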; details: S. cerevisiae rad50 strain growth inhibition, active compounds read high
In short: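 Growth of the mutant yeast was measured after compound exposure and referenced to vehicle-treated cultures.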

[5] = NCI Yeast Anticancer Drug Screen. Data for the mec2-1 strain (AID 157); details: S. cerevisiae mec2-1 strain, active compounds read high
In short: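 Mutant yeast (mec2-1) grown with compound; growth inhibition relative to vehicle control reported.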

[6] = NCI Yeast Anticancer Drug Screen. Data for the rad14 strain (AID 159);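 also: 0% = growth of vehicle-treated control cultures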; details: S. cerevisiae rad14 strain growth inhibition, active compounds read high
In short: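 Here, inhibition of yeast growth was measured after compound exposure, using a strain with a genetic defect in DNA damage repair and vehicle-treated cultures as the reference.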

[7] = NCI Yeast Anticancer Drug Screen. Data for the sgs1 mgt1 strain (AID 161);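 also: 0% = growth of cultures given vehicle only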; details: S. cerevisiae sgs1 mgt1 strain, active compounds read high
In short: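 This yeast growth screen uses a strain with defined DNA-repair lesions; compound-treated growth is compared with vehicle-treated growth.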

[8] = NCI Yeast Anticancer Drug Screen. Data for the CLN2oe strain (AID 163);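 also: 0% = growth of vehicle-only control cultures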; details: S. cerevisiae CLN2oe strain, active compounds read high
In short: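 Compounds are applied to yeast harbouring a defined cell-cycle control change; reduced growth compared with vehicle-treated controls gives the value.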

[9] = NCI Yeast Anticancer Drug Screen. Data for the cln2 rad14 strain (AID 165);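 also: 0% = growth equal to vehicle treated cultures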; details: S. cerevisiae cln2 rad14 strain, active compounds read high
In short: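 Readout is yeast growth inhibition versus vehicle-treated controls, using a strain with cln2 and rad14 alterations exposed to compound.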

[10] = NCI Yeast Anticancer Drug Screen. Data for the bub3 strain (AID 167); details: S. cerevisiae bub3 mutant strain, active compounds read high
In short: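 Whole-cell yeast assay. The mutant strain was incubated with compounds, and growth inhibition was determined by comparison with vehicle-treated cells.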

[11] = NCI Yeast Anticancer Drug Screen. Data for the wt2 strain (AID 169);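 also: 0% = growth of vehicle-treated yeast cultures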; details: S. cerevisiae wt2 strain growth inhibition, active compounds read high
In short: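 Against vehicle-treated controls, the growth of yeast exposed to each compound was compared, and the inhibition was recorded.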

[12] = NCI Yeast Anticancer Drug Screen. Data for the mlh1 strain (AID 171);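 also: 0% = growth of vehicle-treated control cultures of the same strain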; details: S. cerevisiae mlh1 strain growth inhibition, active compounds read high
In short: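 Measured: yeast growth. Reference: vehicle-treated controls. Organism: strain with a defined alteration affecting DNA damage repair or cell cycle control, treated with compound.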

[13] = NCI Yeast Anticancer Drug Screen. Data for the sgs1 strain (AID 173);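 also: 0% = growth of vehicle-only control cultures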; details: S. cerevisiae sgs1 mutant, active compounds read high
In short: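 Each compound was added to cultures of the altered yeast strain. Growth was recorded, and inhibition was derived by comparison with vehicle controls.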

[14] = NCI Yeast Anticancer Drug Screen. Data for the mlh1 rad18 strain (AID 175); details: S. cerevisiae mlh1 rad18 strain growth inhibition, active compounds read high
In short: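 Genetically defined yeast (DNA repair-deficient) exposed to compounds; growth inhibition determined relative to vehicle.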

[15] = NCI Yeast Anticancer Drug Screen. Data for the rad18 strain (AID 177); details: S. cerevisiae rad18 mutant growth inhibition, active compounds read high
In short: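 Vehicle-treated cultures served as the baseline for scoring compound-induced growth inhibition in DNA-repair-mutant yeast.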

[16] = at 5.0 µM (retest, dose inferred, filed as 0.5)
[17] = at 50.0 µM (retest, dose inferred, filed as 5.0)

Measured: growth inhibition

CCc1ccc2c(c1)N(CC(C)CN(C)C)c1ccccc1S2 (stereo unspecified)
active: [3]; at 100.0 µM 87% | [4]; at 100.0 µM 82% | [6]; at 100.0 µM 96% | [10]; at 50.0 µM 74% | [10]; at 100.0 µM 74% | [11]; at 100.0 µM 78% | [13]; at 100.0 µM 93% | [14]; at 50.0 µM 83.5% | [15]; at 100.0 µM 85%
inactive: [1]; at 1.2 µM -5% | [1]; at 3.7 µM -8% | [1]; at 11.0 µM -9% | [1]; at 33.0 µM -1% | [1]; at 100.0 µM 69% | [2]; at 1.2 µM -2% | [2]; at 3.7 µM -4% | [2]; at 11.0 µM -6% | [2]; at 33.0 µM -5% | [2]; at 100.0 µM 32% | [3]; at 1.2 µM -12% | [3]; at 3.7 µM -15% | [3]; at 11.0 µM -23% | [3]; at 33.0 µM -31% | [4]; at 1.2 µM -4% | [4]; at 3.7 µM -9% | [4]; [16] 2% | [4]; at 11.0 µM -1% | [4]; at 33.0 µM 4% | [4]; [17] 37% | [4]; at 50.0 µM 52.1% | [5]; at 1.2 µM -6% | [5]; at 3.7 µM -8% | [5]; [16] -7% | [5]; at 11.0 µM -12% | [5]; at 33.0 µM -4% | [5]; [17] -27% | [5]; at 50.0 µM -12.1% | [5]; at 100.0 µM 58% | [6]; at 1.2 µM -2% | [6]; at 3.7 µM -4% | [6]; at 11.0 µM -1% | [6]; at 33.0 µM 23% | [7]; [16] -12% | [7]; [17] 23% | [7]; at 50.0 µM 24.3% | [8]; at 1.2 µM -9% | [8]; at 3.7 µM -4% | [8]; at 11.0 µM -10% | [8]; at 33.0 µM 3% | [8]; at 100.0 µM 58% | [9]; [16] -24% | [9]; [17] 21% | [9]; at 50.0 µM 65% | [10]; at 1.2 µM -3% | [10]; at 3.7 µM 3% | [10]; [16] 2% | [10]; at 11.0 µM 18% | [10]; at 33.0 µM 48% | [10]; [17] 32% | [11]; at 1.2 µM -4% | [11]; at 3.7 µM -4% | [11]; at 11.0 µM -6% | [11]; at 33.0 µM 3% | [12]; at 1.2 µM -2% | [12]; at 3.7 µM -3% | [12]; at 11.0 µM -5% | [12]; at 33.0 µM -23% | [12]; at 100.0 µM 62% | [13]; at 1.2 µM -4% | [13]; at 3.7 µM -5% | [13]; at 11.0 µM -4% | [13]; at 33.0 µM 16% | [14]; [16] -9% | [14]; [17] 63% | [15]; at 1.2 µM -12% | [15]; at 3.7 µM -10% | [15]; at 11.0 µM -8% | [15]; at 33.0 µM 2%

O=C(NCCCNCCN1C(=O)c2cccc3cc([N+](=O)[O-])cc(c23)C1=O)c1cc(-c2ccccc2)nc2ccccc12
active: [1]; at 100.0 µM 98% | [2]; at 100.0 µM 96% | [4]; [17] 98% | [4]; at 50.0 µM 94.3% | [4]; at 100.0 µM 99% | [5]; [17] 86% | [5]; at 50.0 µM 91% | [5]; at 100.0 µM 99% | [6]; at 100.0 µM 99% | [7]; [17] 96% | [7]; at 50.0 µM 93.5% | [8]; at 100.0 µM 98% | [9]; [17] 78% | [9]; at 50.0 µM 93.6% | [10]; [17] 97% | [10]; at 50.0 µM 93.3% | [10]; at 100.0 µM 98% | [11]; at 100.0 µM 99% | [12]; at 100.0 µM 99% | [13]; at 100.0 µM 98% | [14]; [17] 97% | [14]; at 50.0 µM 97.6% | [15]; at 100.0 µM 99%
inactive: [1]; at 1.2 µM -2% | [1]; at 3.7 µM 2% | [1]; at 11.0 µM 6% | [1]; at 33.0 µM 38% | [2]; at 1.2 µM 0% | [2]; at 3.7 µM -1% | [2]; at 11.0 µM -2% | [2]; at 33.0 µM -6% | [3]; at 1.2 µM 0% | [3]; at 3.7 µM 2% | [3]; at 11.0 µM 8% | [3]; at 33.0 µM 19% | [3]; at 100.0 µM 57% | [4]; at 1.2 µM -2% | [4]; at 3.7 µM 2% | [4]; [16] -11% | [4]; at 11.0 µM 8% | [4]; at 33.0 µM 64% | [5]; at 1.2 µM 0% | [5]; at 3.7 µM -1% | [5]; [16] -1% | [5]; at 11.0 µM 0% | [5]; at 33.0 µM 5% | [6]; at 1.2 µM -1% | [6]; at 3.7 µM -1% | [6]; at 11.0 µM 4% | [6]; at 33.0 µM 21% | [7]; [16] -2% | [8]; at 1.2 µM 1% | [8]; at 3.7 µM 3% | [8]; at 11.0 µM -4% | [8]; at 33.0 µM 10% | [9]; [16] 33% | [10]; at 1.2 µM -4% | [10]; at 3.7 µM 0% | [10]; [16] -9% | [10]; at 11.0 µM 2% | [10]; at 33.0 µM 9% | [11]; at 1.2 µM -1% | [11]; at 3.7 µM -1% | [11]; at 11.0 µM -2% | [11]; at 33.0 µM -2% | [12]; at 1.2 µM -3% | [12]; at 3.7 µM 1% | [12]; at 11.0 µM 1% | [12]; at 33.0 µM 9% | [13]; at 1.2 µM -1% | [13]; at 3.7 µM 1% | [13]; at 11.0 µM 2% | [13]; at 33.0 µM 17% | [14]; [16] -1% | [15]; at 1.2 µM -3% | [15]; at 3.7 µM -2% | [15]; at 11.0 µM -1% | [15]; at 33.0 µM 10%
